Common to all, as to assay: NCI-60 one-dose screen, 48 h (100 = growth as untreated, 0 = no growth, -100 = all killed)
Holding throughout (details): 10 µM unless noted

Assay [1] relates to SR leukemia.
The subject of assay [2] is RPMI-8226 leukemia.
Assay [3] relates to OVCAR-8 ovarian.
Assay [4] deals with OVCAR-5 ovarian.
Assay [5] relates to OVCAR-4 ovarian.
Assay [6] concerns SK-OV-3 ovarian.
For assay [7], the system named is IGROV1 ovarian.
The test system of assay [8] is OVCAR-3 ovarian.
Assay [9] concerns HS 578T breast.
Assay [10] has as its system NCI/ADR-RES ovarian.
For assay [11], the system named is BT-549 breast.
Assay [12] has as its system MDA-MB-435 melanoma.
For assay [13], the system named is SW-620 colon.
Assay [14] relates to MCF7 breast.
The subject of assay [15] is HCT-116 colon.
Assay [16] concerns HCC-2998 colon.
In assay [17] the test system is KM12 colon.
For assay [18], the system named is T-47D breast.

Compounds without any hit were thinned out: in the full panel of roughly 83,000, 20% have a hit.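 Activity criterion: percent growth below 10, measured after cells in 96-well plates were exposed to a single compound concentration for 48 hours.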 Unmarked numbers belong to inactive results. Calls of active or inactive are those of the source.

`CN(C)c1nc2c(N)ncnc2n1C1OC(CO)C(O)C1O` (configuration not stated): the growth in assay [1] is 99%; in [2], 92.1%; in assay [3], 107%; in [4] it was 97.6%; in [5], 123%; in assay [6], 116%. The growth is 111% in assay [7]; 108% in assay [8]; 106% in assay [9]; 114% in [10]; 99.9% in [11]; 112% in assay [12]. Further, the growth in assay [13] was 109%; in assay [14] it was 99.4%; in assay [15] it was 105%; in [16], 110%; in [17], 105%.
`O=C1/C(=C/c2ccc([N+](=O)[O-])cc2)CN(C(=O)CCN2CCC(=NO)CC2)C/C1=C\c1ccc([N+](=O)[O-])cc1`: the growth in assay [1] was 8.69% (active); in assay [2], -34.8% (active); in assay [3] it was 6.6% (active); in assay [4], -41.3% (active); in assay [5] it was -8.21% (active); in assay [6] it was 17.3%. The growth in assay [7] was -21.2% (active); in [8], -59% (active); in assay [9], 22.8%; in assay [10], 7.5% (active); in assay [18], 10.1%; in [11], -40.7% (active). The growth in assay [12] is -52.1% (active); in assay [13], -53.2% (active); in assay [15], -67.4% (active); in assay [17], -55.3% (active).
With `CC(C)(C)n1cc(-c2ccnc(NCCCNS(=O)(=O)c3ccc(Cl)cc3)c2)c(-c2cccc(O)c2)n1`, the growth in assay [1] was -34.5% (active); in assay [2], -29.7% (active); in assay [3] it was 6.22% (active); in assay [4], -20.5% (active); in assay [5], 23.4%; in assay [6], 37.4%. Besides, the growth in assay [7] was 8.56% (active); in assay [8], 4.31% (active); in [9], -12.2% (active); in assay [10], 12.2%; in [18], 5.38% (active); in [12] it was 15.6%. Moreover, the growth was -38% (active) in assay [13], 6.49% (active) in [15], -81.5% (active) in assay [16] and -36.5% (active) in assay [17].
As to `Cn1ccc(Nc2nccc(Oc3ccc(C(=O)Nc4cccc(F)c4)c(Cl)c3)n2)c1`, the growth was 98.3% in assay [1]; 107% in assay [2]; 88.2% in assay [3]; 87.9% in assay [4]; 67% in assay [5]; 15.9% in [6]. Also, the growth was 62.4% in assay [7]; 55.6% in assay [8]; 96.9% in [9]; 38.8% in assay [18]; 80.5% in assay [11]; 81.3% in [12]. The growth in [13] is 85.4%; in [14] it was 85.9%; in assay [15] it was 86.8%; in assay [16], 81.9%; in assay [17], 102%.
Consider `CCOC(=O)CC(=O)OC`, for which the growth was 76.7% in assay [1]; 97.4% in assay [2]; 103% in [3]; 101% in assay [4]; 100% in assay [5]; 101% in assay [6]. The growth was 111% in assay [7]; 123% in assay [8]; 114% in assay [9]; 113% in [10]; 101% in assay [11]; 110% in [12]. For the same molecule, the growth is 98.8% in assay [13]; 91.5% in assay [14]; 104% in assay [15]; 104% in assay [16]; 115% in [17].
For the molecule `CCC1=CCC[C@@]2(C)CCC[C@@]3(C)CCCC(C)(C)[C@]1([O-])[O+]32`, the growth in assay [1] is 112%; in assay [2] it was 97.9%; in assay [3], 104%; in assay [4] it was 104%; in assay [5], 85.1%; in [6] it was 107%. The growth was 105% in assay [7]; 111% in assay [8]; 92.8% in [9]; 106% in assay [10]; 101% in [11]; 103% in assay [12]. In addition, the growth was 101% in assay [13]; 98.8% in assay [14]; 102% in [15]; 104% in [16]; 110% in assay [17].
For `c1ccc(-c2nnc(-c3ccccn3)s2)nc1`, the growth in assay [1] is 96.7%; in assay [2], 54.8%; in assay [3], 94%; in [4], 92.2%; in assay [5], 91.5%; in [6] it was 95.2%. For the same molecule, the growth in assay [7] was 80.7%; in [8] it was 95.5%; in [9], 142%; in assay [10], 83%; in assay [18], 33.9%; in [12], 105%. Besides, the growth in assay [13] is 99.8%; in [14], 28.6%; in [15] it was 86.8%; in [16], 46.2%; in assay [17], 97.3%.
Regarding `C/C(=C\c1ccc(OCC(=O)O)c(Cl)c1Cl)[N+](=O)[O-]`, the growth in assay [1] was 72.1%; in assay [2], 99.7%; in [3], 93.7%; in [4], 113%; in assay [5] it was 114%; in assay [6], 94%. In addition, the growth in assay [7] is 133%; in assay [8] it was 99.9%; in [9], 107%; in assay [10], 102%; in [18], 100%; in [12], 106%. The growth in [13] is 114%; in assay [14], 103%; in assay [15], 109%; in assay [16] it was 97.1%; in assay [17] it was 104%.
Consider `O=c1cc(Cc2ccc([N+](=O)[O-])cc2)[nH]c(=O)[nH]1`, for which the growth in [1] was 91.9%; in assay [2], 91.6%; in [3], 103%; in assay [4], 98.2%; in [5], 108%; in assay [6] it was 99.1%. The growth in assay [7] is 117%; in assay [8] it was 126%; in assay [9] it was 100%; in [10], 109%; in assay [11], 98.3%; in assay [12] it was 107%. Moreover, the growth in assay [13] was 103%; in assay [14], 106%; in assay [15] it was 103%; in assay [16], 105%; in [17], 106%.
`CC(C)(C)n1cc(-c2ccnc(NCCCNS(=O)(=O)c3ccc(Br)cc3)c2)c(-c2cccc(O)c2)n1`: the growth is -16% (active) in [1]; -6% (active) in [2]; 41.1% in [3]; 38.5% in assay [4]; 36.5% in [5]; 62.6% in [6]. The growth in assay [7] is 34.9%; in assay [8], 42.8%; in [9], 16.9%; in assay [10], 43.7%; in [18], 29.9%; in assay [12], 39%. Further, the growth in assay [13] was 7.75% (active); in assay [14] it was 7.27% (active); in [15] it was 22.6%; in assay [16], -56.1% (active); in assay [17], 1.78% (active).
Consider `COc1ccc(Cn2cc3c(c2-c2cc(OC)c(OC)c(OC)c2)CCc2cnoc2-3)cc1`, for which the growth was 13.1% in assay [1]; 23.4% in assay [2]; 34.6% in assay [3]; 47.7% in assay [4]; 22.6% in assay [5]; -0.435% (active) in [6]. Besides, the growth in assay [7] is 7.18% (active); in assay [8] it was -5.4% (active); in [9] it was 15.9%; in assay [10] it was 20.1%; in assay [18] it was 41.2%; in assay [11], 41.6%. Further, the growth in [12] was -37.3% (active); in [13], 29.8%; in [15], 13%; in [16], 1.48% (active); in assay [17] it was 11.1%.
For `O=C(CSC1CCc2ccccc21)N/N=C/c1ccccc1O` (configuration not stated), the growth in assay [1] is 17.7%; in assay [2], 71.5%; in assay [3], 57.3%; in [4], 78.1%; in assay [5] it was 38.1%; in assay [6], 50%. For the same molecule, the growth in assay [7] was 27.4%; in assay [8], 20.6%; in assay [9], 84.9%; in assay [18], 40.3%; in assay [11], 68.9%; in [12], 71.7%. In addition, the growth in [13] is 52.9%; in [14] it was 19.2%; in assay [15], 31.5%; in assay [16] it was 66.7%; in [17] it was 41%.
Take `COc1ccc(C2=CC(c3cc(OC)c(OC)c(OC)c3)NC(=O)N2)cc1OC` (configuration not stated): the growth in assay [1] was 9.57% (active); in assay [2], 4.8% (active); in assay [3] it was 18.8%; in assay [4], 34.6%; in assay [5], 18.8%; in [6], 23.3%. The growth in assay [7] was -17.7% (active); in [8], -24% (active); in [9], 7.62% (active); in assay [10] it was 13.7%; in assay [11], 8.72% (active); in assay [12], 7.31% (active). For the same molecule, the growth in [13] was 17.3%; in assay [14], 15%; in [15], 13.4%; in [16] it was 18.7%; in assay [17], -26.8% (active).
Regarding `CCCCN(CCCC)C(=O)CC`, the growth in assay [1] is 102%; in assay [2], 115%; in assay [3], 112%; in [4] it was 106%; in [5], 108%; in assay [6] it was 122%. For the same molecule, the growth in assay [7] was 115%; in assay [8], 113%; in [9], 149%; in [10], 103%; in assay [18], 124%; in assay [12], 104%. For the same molecule, the growth is 110% in assay [13]; 93.3% in [14]; 102% in assay [15]; 107% in [16]; 106% in assay [17].
Consider `O=C(O)Cc1cccc(=O)c(O)c1C(=O)O`, for which the growth was 103% in assay [1]; 88.8% in assay [2]; 105% in assay [3]; 96.4% in [4]; 117% in assay [5]; 107% in assay [6]. In addition, the growth in assay [7] was 110%; in assay [8], 114%; in assay [9] it was 112%; in [10], 117%; in assay [11], 102%; in assay [12], 109%. Besides, the growth is 106% in [13]; 100% in assay [14]; 102% in assay [15]; 106% in assay [16]; 104% in [17].
As for `C=C1C(=O)O[C@H]2[C@H]1CC/C(Cn1cc(CNC(=O)Cc3cn(C(=O)c4ccc(Cl)cc4)c4ccc(OC)cc34)nn1)=C\CC[C@@]1(C)O[C@@H]21`, the growth in [1] was -28% (active); in [2], -40.2% (active); in [3] it was -64.2% (active); in assay [4] it was 58.3%; in [5] it was 18.8%; in assay [6], 88.9%. Also, the growth in assay [7] was -18.7% (active); in [8], -82.3% (active); in assay [9], 24.7%; in [10], 95.9%; in [18] it was -61.6% (active); in assay [11], -3.93% (active). The growth in assay [12] was -63.2% (active); in assay [13], -67.4% (active); in assay [15] it was -95% (active); in assay [16], 8.2% (active); in [17], 41.9%.
Turning to `NNc1cccc(/C=C/c2ccccc2)cc1=O`, the growth is 31.8% in assay [1]; 29.8% in assay [2]; 57.8% in assay [3]; 82.3% in assay [4]; 45.9% in [5]; 76.4% in assay [6]. The growth was 33.6% in assay [7]; 54.6% in assay [8]; 78.5% in assay [9]; 59.6% in [10]; 69.1% in [11]; 73.2% in assay [12]. The growth was 54.7% in [13]; 36.1% in assay [14]; 33.8% in assay [15]; 70.2% in assay [16]; 59% in [17].

The record behind these values is PubChem BioAssay (NCI).
